This is an account of results in PubChem BioAssay (Tox21).

SMILES strings stand for the structures. A number with no mark means an inactive call. Inconclusive results are not listed. The source made the active and inactive calls. Unless noted, calls come from the whole dose curve.

A short description of test [1]: Nuclear factor erythroid 2-related factor 2/antioxidant responsive element (Nrf2/ARE) small molecule agonists: qHTS cell viability counter screen in human keratinocytes (AID 1919968; active = well fitted curve in the direction sought with a large enough effect in the repeat runs; an effect the other way counts as inactive or inconclusive; note: nearly all actives have a fitted effect of over 55% in size; note: potency is the fitted concentration of half-maximal effect). In short, it runs like this: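 CellTiter-Fluor fluorescence, read 1 h after reagent, gave viability in the same wells as the ARE-luciferase assay. KeratinoSens cells (1,500/well) had 23 h compound exposure at 37 C/5% CO2 following 5 h plating.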
(qHTS replaces the single test concentration by a dilution series.)

The nature of test [2]: Nuclear factor erythroid 2-related factor 2/antioxidant responsive element (Nrf2/ARE) small molecule agonists: luciferase reporter gene qHTS assay in human keratinocytes (AID 1919969; note: nearly all actives have a fitted effect of over 35% in size; note: potency is the fitted concentration of half-maximal effect). (In a reporter assay the amount or activity of a reporter protein is the signal.)
The target in test [3] is KiSS-1 receptor (Homo sapiens) (UniProt Q969F8). As to the kind of experiment: Human kisspeptin (KISS1R) small molecule agonists, calcium flux assay in KISS1R-HEK293 cells (AID 1920064; active = well fitted curve in the direction sought with a large enough effect in the repeat runs; an effect the other way counts as inactive or inconclusive). An outline of the steps:
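Agonist mode: intracellular calcium rise tracked at 1 s intervals over 3 min (480/540 nm) immediately after compound addition to dye-loaded KISS1R-HEK293 stable cells. Each compound tested at 15 concentrations in triplicate.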
On the technique in general: Calcium assays in cells follow changes in intracellular calcium, usually with a dye or a luminescent sensor.

Test [4] in a line: G protein-coupled receptor (GPCR) small molecule agonists, calcium flux assay: HEK293 wild type cell line counter screen (AID 1920065). An outline of the steps:
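Calcium flux counter screen: compound added in agonist mode at 15 concentrations in triplicate to dye-loaded parental HEK293 cells. Fluorescence (480/540) read kinetically for 3 min; ATP served as positive control.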

A short description of test [5]: p53 small molecule agonists, cell-based qHTS assay with rat liver microsomes (AID 1963578). An outline of the steps:
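Read-out is beta-lactamase reporter fluorescence (LiveBLAzer, 2 h, room temperature, dark) in p53RE-bla cells treated 16 h at 37 C with compound, rat liver microsomes and NADPH, both 0.5 mg/mL final.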

A short description of test [6]: p53 small molecule agonists, cell-based qHTS assay with human liver microsomes: qHTS cell viability counter screen (AID 1963579). Note: nearly all actives have a fitted effect of over 45% in size. In short, it runs like this:
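Cells carrying the p53 response-element beta-lactamase reporter are treated for 16 h at 37 C with test compounds in the presence of human liver microsomes and NADPH (both 0.5 mg/mL final); ATP-based CellTiter-Glo luminescence then reports viability.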

Test [7] can be described thus: p53 small molecule agonists, cell-based qHTS assay with rat liver microsomes: qHTS cell viability counter screen (AID 1963580). Note: nearly all actives have a fitted effect of over 45% in size. In short, it runs like this:
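Rat liver microsome (0.5 mg/mL final) and NADPH (0.5 mg/mL final) co-incubation with compounds for 16 h at 37 C on HCT-116 p53RE-bla cells; cytotoxicity taken from intracellular ATP luminescence.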

The nature of test [8]: p53 small molecule agonists, cell-based qHTS assay: qHTS cell viability counter screen (AID 1963581). Note: nearly all actives have a fitted effect of over 45% in size. An outline of the steps:
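Counter screen read by CellTiter-Glo luminescence (ATP content, 30 min at room temperature), run in the same wells as the beta-lactamase reporter read. HCT-116 p53RE-bla cells saw compounds for 16 h at 37 C.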

The nature of test [9]: p53 small molecule agonists, cell-based qHTS assay (AID 1963582; active = well fitted activation curve with a large enough effect in the signal ratio in the repeat runs, not every such curve was filed as active; the % refers to the signal ratio). In short, it runs like this:
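Read-out is beta-lactamase FRET fluorescence after 2 h at room temperature with LiveBLAzer B/G substrate. p53 response element-bla cells were treated 16 h at 37 C with compounds in DMSO, added 5 h after seeding.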

For test [10], the target named is 5-hydroxytryptamine receptor 2A (Homo sapiens) (UniProt P28223). Briefly: 5-hydroxytryptamine receptor 2A (HTR2A) small molecule antagonists, cell-based qHTS assay (AID 1963586). Note: nearly all actives have a fitted effect of over 45% in size. In short, it runs like this:
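CHO cells stably expressing human HTR2A were plated for 18 h at 37 C, then loaded with calcium dye for 1 h. Compounds were preincubated 5 min at room temperature before DOI (4 nM solution) was added. Kinetic fluorescence was read for 3 min.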

For test [11] the target is unchanged. As to the kind of experiment: 5-hydroxytryptamine receptor 2A (HTR2A) small molecule agonists, cell-based qHTS assay (AID 1963587). Note: nearly all actives have a fitted effect of over 30% in size. Note: potency is the fitted concentration of half-maximal effect. In short, it runs like this:
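Kinetic calcium-flux fluorescence (2 min, 1 sec intervals) after compound addition in agonist mode. HTR2A-CHO cells were cultured 18 h, then dye-loaded 1 h at 37 C.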

Test [12] concerns the target Muscarinic acetylcholine receptor M1 (Homo sapiens) (UniProt P11229). Briefly: Cholinergic receptor muscarinic 1 (CHRM1) small molecule antagonists, cell-based qHTS assay (AID 1963588). Note: nearly all actives have a fitted effect of over 40% in size. In short, it runs like this: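 Compounds were tested at 15 concentrations in three independent runs. Dye-loaded CHRM1-CHO cells were exposed 5 min at room temperature before stimulation by acetylcholine added at 50nM. Intracellular calcium was read kinetically on FDSS for 3 min.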

For test [13] the target is unchanged. As to the kind of experiment: Cholinergic receptor muscarinic 1 (CHRM1) small molecule agonists, cell-based qHTS assay (AID 1963589). Note: nearly all actives have a fitted effect of over 35% in size. In short, it runs like this:
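Agonist-mode calcium-flux screen: compounds at 15 concentrations, three independent runs, were pin-transferred onto dye-loaded human CHRM1-CHO cells. Fluorescence was then recorded kinetically every second over minutes.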

The nature of test [14]: cAMP Responsive Elements (CRE) small molecule agonists, cell-based qHTS assay (AID 1963590). In short, it runs like this: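 Agonist mode: compound added to CRE-bla HEK 293T cells (2,000/well, 18 h after plating) for 3 h at 37 C/5% CO2. Reporter activity detected via FRET beta-lactamase substrate, 2 h room-temperature loading.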
Test [15] in a line: cAMP Responsive Elements (CRE) small molecule antagonists, cell-based qHTS assay (AID 1963591; active = well fitted inhibition curve with a large enough effect in the signal ratio in the repeat runs, not every such curve was filed as active; the % refers to the signal ratio). An outline of the steps: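 Antagonist mode: compounds are added alongside the adenylyl cyclase activator NKH477 (0.25 uM final) to CRE-bla HEK293T cells for 3 h. LiveBLAzer FRET substrate, 2 h at room temperature, reports bla expression.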
The target of test [16] is Beta-2 adrenergic receptor (Homo sapiens) (UniProt P07550). As to the kind of experiment: Adrenergic beta2 receptor (ADRB2) small molecule antagonists, cell-based qHTS assay (AID 1963592). Note: nearly all actives have a fitted effect of over 50% in size. Note: potency is the fitted concentration of half-maximal effect. An outline of the steps:
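Assay format: CHO-ADRB2 cells, 18-20hr seeding at 37C/5% CO2, then compound plus 1nM isoproterenol agonist mix for 0.5hr RT. Homogeneous time-resolved fluorescence cAMP detection after 1hr, expressed as 665/615 nm ratio.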

Test [17] has the same target. Briefly: Adrenergic beta2 receptor (ADRB2) small molecule agonists, cell-based qHTS assay (AID 1963593).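 Note: CHO cells stably overexpressing human ADRB2.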 An outline of the steps:
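CHO cells stably over-expressing ADRB2 were plated overnight at 37C, then dosed with compounds plus a stimulation mix containing 100uM IBMX and 25uM Ro-20-1724 for 0.5hr at room temperature. cAMP was measured by HTRF competition, 1hr.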

In test [18] the target is D(2) dopamine receptor (Homo sapiens) (UniProt P14416). As to the kind of experiment: Dopamine D2 receptor (DRD2) small molecule agonists, cell-based qHTS assay (AID 1963594). Note: nearly all actives have a fitted effect of over 35% in size. Note: potency is the fitted concentration of half-maximal effect. An outline of the steps:
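cAMP accumulation in DRD2-HEK293 cells measured by HTRF after 1 h detection; compounds added 10 min before NKH477 (200nM […]) forskolin-analogue stimulation, 30 min at room temperature, with Ro20-1724 present at 0.1 mM final.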

The target is the same in test [19]. As to the kind of experiment: Dopamine D2 receptor (DRD2) small molecule antagonists, cell-based qHTS assay (AID 1963595; active = well fitted inhibition curve with a large enough effect in the signal ratio in the repeat runs, with a control signal flat; the % refers to the signal ratio; note: potency is the fitted concentration of half-maximal effect). An outline of the steps:
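HEK293 cells stably expressing DRD2, preincubated with 0.1 mM Ro20-1724 and compounds 10 min, were stimulated with 200 nM NKH477 plus 12 nM quinpirole for 30 min at room temperature; cAMP measured by HTRF (665/620 nm).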

A short description of test [20]: p53 small molecule agonists, cell-based qHTS assay with human liver microsomes (AID 1963577). In short, it runs like this: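 Compounds act here after metabolic activation: human liver microsomes and NADPH, both at 0.5 mg/mL final, were co-added to p53RE-bla cells. Incubation ran 16 h at 37 C, followed by LiveBLAzer detection.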

Chain of Beta-2 adrenergic receptor (Homo sapiens) (P07550 whole entry, looked up): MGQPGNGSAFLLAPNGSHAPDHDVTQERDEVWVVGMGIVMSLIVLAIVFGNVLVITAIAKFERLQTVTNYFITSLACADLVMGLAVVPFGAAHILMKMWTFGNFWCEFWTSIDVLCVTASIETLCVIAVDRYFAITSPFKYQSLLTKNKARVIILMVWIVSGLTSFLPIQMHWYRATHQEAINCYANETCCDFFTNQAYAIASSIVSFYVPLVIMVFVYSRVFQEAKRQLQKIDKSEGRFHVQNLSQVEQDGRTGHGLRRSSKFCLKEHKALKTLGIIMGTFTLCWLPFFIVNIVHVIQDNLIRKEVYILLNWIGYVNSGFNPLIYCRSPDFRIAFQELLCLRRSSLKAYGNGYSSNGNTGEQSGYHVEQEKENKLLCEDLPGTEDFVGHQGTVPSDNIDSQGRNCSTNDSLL
Chain of Muscarinic acetylcholine receptor M1 (Homo sapiens) (P11229 whole entry, looked up): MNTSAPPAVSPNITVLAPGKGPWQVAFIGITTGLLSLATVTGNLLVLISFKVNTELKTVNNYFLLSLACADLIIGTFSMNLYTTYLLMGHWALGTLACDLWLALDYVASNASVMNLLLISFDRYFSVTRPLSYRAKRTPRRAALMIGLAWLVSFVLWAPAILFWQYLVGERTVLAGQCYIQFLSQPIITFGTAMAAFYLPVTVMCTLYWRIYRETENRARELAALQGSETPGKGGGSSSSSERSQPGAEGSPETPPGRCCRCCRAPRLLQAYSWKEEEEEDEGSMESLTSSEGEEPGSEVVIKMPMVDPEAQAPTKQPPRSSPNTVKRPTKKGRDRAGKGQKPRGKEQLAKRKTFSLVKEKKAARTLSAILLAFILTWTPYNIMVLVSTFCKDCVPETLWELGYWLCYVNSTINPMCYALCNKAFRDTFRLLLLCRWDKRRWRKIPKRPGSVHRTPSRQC
Chain of D(2) dopamine receptor (Homo sapiens) (P14416 whole entry, looked up): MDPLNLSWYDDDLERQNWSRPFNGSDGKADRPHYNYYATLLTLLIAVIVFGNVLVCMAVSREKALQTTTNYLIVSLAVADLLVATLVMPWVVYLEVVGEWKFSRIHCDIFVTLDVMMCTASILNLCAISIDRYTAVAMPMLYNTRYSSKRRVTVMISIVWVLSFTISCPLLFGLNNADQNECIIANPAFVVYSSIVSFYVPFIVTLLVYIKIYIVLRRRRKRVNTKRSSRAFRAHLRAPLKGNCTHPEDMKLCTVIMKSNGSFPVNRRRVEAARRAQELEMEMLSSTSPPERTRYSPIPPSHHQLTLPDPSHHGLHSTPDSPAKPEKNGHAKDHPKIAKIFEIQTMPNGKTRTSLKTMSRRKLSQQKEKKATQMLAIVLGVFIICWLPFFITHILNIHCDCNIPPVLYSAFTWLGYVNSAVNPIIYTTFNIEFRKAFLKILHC
Chain of 5-hydroxytryptamine receptor 2A (Homo sapiens) (P28223 whole entry, looked up): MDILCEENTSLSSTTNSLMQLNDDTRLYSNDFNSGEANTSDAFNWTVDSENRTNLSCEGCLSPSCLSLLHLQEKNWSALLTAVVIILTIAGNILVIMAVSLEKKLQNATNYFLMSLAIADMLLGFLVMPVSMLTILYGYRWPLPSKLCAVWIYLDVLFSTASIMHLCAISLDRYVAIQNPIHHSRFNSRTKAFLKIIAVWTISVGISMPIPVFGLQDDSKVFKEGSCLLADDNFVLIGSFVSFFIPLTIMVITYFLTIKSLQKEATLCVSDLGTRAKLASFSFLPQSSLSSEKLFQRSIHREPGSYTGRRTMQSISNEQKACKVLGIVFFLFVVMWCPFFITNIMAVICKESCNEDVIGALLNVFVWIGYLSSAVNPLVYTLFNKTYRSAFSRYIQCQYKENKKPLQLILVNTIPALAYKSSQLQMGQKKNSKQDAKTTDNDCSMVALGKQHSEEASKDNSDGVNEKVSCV
Chain of KiSS-1 receptor (Homo sapiens) (Q969F8 whole entry, looked up): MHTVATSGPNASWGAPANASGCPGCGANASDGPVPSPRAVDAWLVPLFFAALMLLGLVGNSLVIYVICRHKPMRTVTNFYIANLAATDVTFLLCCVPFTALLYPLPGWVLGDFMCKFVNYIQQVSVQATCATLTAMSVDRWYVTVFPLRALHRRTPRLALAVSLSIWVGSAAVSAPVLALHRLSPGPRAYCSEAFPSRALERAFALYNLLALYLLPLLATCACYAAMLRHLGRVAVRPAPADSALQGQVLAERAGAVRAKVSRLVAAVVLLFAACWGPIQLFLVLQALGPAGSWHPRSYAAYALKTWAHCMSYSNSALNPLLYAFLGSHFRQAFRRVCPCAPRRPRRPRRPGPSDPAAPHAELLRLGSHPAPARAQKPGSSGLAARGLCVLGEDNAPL

In the case of `Nc1c(I)cc(I)c(C(=O)N(CCC(=O)O)c2ccccc2)c1I`, the Potency result in test [1], in [2], in [3], in test [4], in [5] and in [6] was “inactive” throughout. The Potency entry in test [7], in [8], in test [9], in [10], in [11] and in test [12] was “inactive” in each case. For the same compound, the Potency entry in test [13], in test [14], in test [15], in test [16], in test [17] and in test [18] was “inactive” in each case. Further, the Potency entry in [19] was “inactive”.

In the case of `CC(C)C[C@H](NC(=O)CNC(=O)[C@H](Cc1ccc(O)cc1)NC(=O)[C@H](CO)NC(=O)[C@H](Cc1c[nH]c2ccccc12)NC(=O)[C@H](Cc1cnc[nH]1)NC(=O)[C@@H]1CCC(=O)N1)C(=O)N[C@@H](CCCN=C(N)N)C(=O)N1CCC[C@H]1C(=O)NCC(N)=O` (stereo in doubt), the Potency result in test [1], in test [2], in test [3], in [4], in test [5] and in test [6] was “inactive” in each case. Further, the Potency entry in test [7], in test [8], in test [9], in [14], in test [15] and in test [16] was “inactive” each time. The Potency entry in test [17], in test [18] and in [19] was “inactive” in each case.

For the compound `Fc1ccccc1[C@@H](F)COC1CCC(Nc2ncnc3[nH]ncc23)CC1` (some centres not stated), the Potency result in test [1], in test [2], in test [3], in test [4], in test [5] and in test [7] was “inactive” in each case. For the same compound, the Potency result in test [11], in test [12], in [13], in [16], in test [17] and in test [18] was “inactive” in each case. The Potency entry in [19] was “inactive”.

For `CC(C)COCC(CN(Cc1ccccc1)c1ccccc1)N1CCCC1` (configuration not stated), the Potency in [1] was 26.6 µM (active); in [11], 19 µM (active); in test [16], 26.6 µM (active); in [19], 29.8 µM (active). The Potency entry in [2], in test [3], in [4], in [5], in [6] and in test [7] was “inactive” throughout. Moreover, the Potency entry in test [8], in test [12] and in test [18] was “inactive” each time.

Turning to `CC1(COc2ccc(CC3SC(=O)NC3=O)cc2)CCCCC1` (configuration not stated), the Potency result in [1], in test [3], in test [4], in [20], in [5] and in test [7] was “inactive” each time. Besides, the Potency result in test [8], in test [9], in test [16] and in test [19] was “inactive” each time. The Potency in test [2] is 29.8 µM (active); in test [18], 12.8 µM (active).

Take `O=C(O)c1c2ccccc2cc2ccccc12`: the Potency result in test [1], in test [3], in test [4], in [5], in test [6] and in test [7] was “inactive” throughout. Further, the Potency result in test [9], in test [10], in test [11], in test [12], in [13] and in test [15] was “inactive” each time. Besides, the Potency entry in [16], in test [17] and in test [18] was “inactive” in each case. The Potency in [2] is 48.4 µM (active).

For the compound `CCCC(=O)OCCc1ccccc1`, the Potency entry in [1], in test [2], in test [3], in test [4], in [5] and in test [6] was “inactive” in each case. Moreover, the Potency result in [7], in test [9], in [10], in [12], in test [14] and in test [15] was “inactive” in each case. Further, the Potency entry in test [16], in [18] and in [19] was “inactive” each time.

In the case of `C=CCOCC(O)CS(=O)(=O)O` (configuration not stated), the Potency entry in test [1], in [3], in test [4], in [6], in test [7] and in [8] was “inactive” in each case. Moreover, the Potency result in test [10], in [12], in test [13], in [14], in [16] and in test [18] was “inactive” throughout. Moreover, in test [19], the Potency result is “inactive”. Moreover, the Potency in test [2] is 0.196 µM (active).
